The list is not random: actives were taken first. Their share in the collection is about 1.9%.
RecA intein inh = blocks M. tuberculosis RecA intein splicing; P9WHJ3; cell-free RecA intein splicing, fluorescence; inhibition, % (concentration not given with the values); 290,000 compounds, 0.75% hits; AID 2221; in the data active = inhibition above about 30%; inconclusive = no clear call, values can overlap the other calls;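 note: 0% = vehicle wells and 100% = reference inhibitor control wells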
Target sequence (P9WHJ3 whole entry, looked up): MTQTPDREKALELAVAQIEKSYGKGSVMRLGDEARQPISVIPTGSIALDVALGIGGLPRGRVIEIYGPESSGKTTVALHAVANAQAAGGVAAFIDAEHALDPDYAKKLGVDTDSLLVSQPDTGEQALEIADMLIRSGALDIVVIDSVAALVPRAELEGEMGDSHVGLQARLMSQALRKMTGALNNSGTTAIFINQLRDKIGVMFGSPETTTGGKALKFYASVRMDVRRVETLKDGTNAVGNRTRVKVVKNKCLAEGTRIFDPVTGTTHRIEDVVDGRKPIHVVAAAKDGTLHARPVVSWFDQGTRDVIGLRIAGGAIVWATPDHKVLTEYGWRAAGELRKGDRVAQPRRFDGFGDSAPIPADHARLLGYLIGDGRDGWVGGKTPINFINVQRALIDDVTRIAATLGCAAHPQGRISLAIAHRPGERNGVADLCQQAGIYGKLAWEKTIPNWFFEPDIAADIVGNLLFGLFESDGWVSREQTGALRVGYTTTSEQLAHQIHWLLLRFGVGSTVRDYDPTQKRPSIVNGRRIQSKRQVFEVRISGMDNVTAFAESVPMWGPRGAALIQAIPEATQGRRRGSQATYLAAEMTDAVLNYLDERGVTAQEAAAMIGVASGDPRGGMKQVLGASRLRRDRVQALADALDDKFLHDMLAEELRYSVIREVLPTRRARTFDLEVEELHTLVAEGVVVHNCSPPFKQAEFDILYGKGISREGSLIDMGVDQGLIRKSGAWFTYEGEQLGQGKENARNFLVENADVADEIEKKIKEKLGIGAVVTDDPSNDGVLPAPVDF
PfHsp40 rescue = rescue of PfHsp40-mediated yeast toxicity | 340,000 compounds, 0.68% hits | growth rescue, % at 12.5 µM | S. cerevisiae expressing PfHsp40, growth rescue, ATP luminescence; in the data active = growth rescue above about 28%, passing the limit was not always enough; inconclusive = no clear call, values can overlap the other calls;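 note: yeast W303a lacking pdr1 and pdr3 grown in galactose medium; growth measured after three days at 30 °C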
PrPC TRFRET = inhibitors of human cell surface prion protein PrPC | TR-FRET read-out | 370,000 compounds, 0.43% hits | AID 720596 | inhibition, % at 13.8 µM; in the data active = inhibition above about 24%; note: 0% = median of the test wells and 100% = reference compound wells
PriA SSB inh = inhibitors of Klebsiella pneumoniae PriA binding to SSB C-terminal tail; AlphaScreen SSBct-PriA binding, biotinylated peptide; inhibition, % at 33 µM; 430,000 compounds, 0.6% hits; AID 1272365; in the data active = inhibition mostly above about 37%, no sharp cut-off; inactive = mostly below about 20%;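 note: plate controls were negative control peptide for no effect and reference peptide for full effect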
BJeLR viability = BJeLR cell viability loss; BJeLR (HRASV12) viability, CellTiter-Glo ATP luminescence, 48 h; inhibition, % (concentration not given with the values); 300,000 compounds, 0.17% hits; AID 1554; in the data active = inhibition above about 50%; inconclusive = no clear call, values can overlap the other calls
PrP UTR inh = inhibition of PrP 5' UTR reporter expression; AID 488862; cell-based PrP 5' UTR mRNA reporter, plate reader; inhibition, % (test concentration not listed); 340,000 compounds, 0.35% hits; in the data active = inhibition above about 52%; note: 0 = median of the neutral control wells
PrP UTR cherry = prion 5' UTR mRNA inhibition, cherry-pick retest; shares compounds with PrP UTR inh; cell-based prion protein 5' UTR reporter, plate reader; inhibition, % at 2.5 µM; 1,100 compounds, 48% hits; in the data active = inhibition above about 54%; inconclusive = no clear call, values can overlap the other calls
* marks the source's active call; other numbers are inactive results; i = inactive; ? = inconclusive; . = not tested or not shown.

SMILES	RecA intein inh	PfHsp40 rescue	PrPC TRFRET	PriA SSB inh	BJeLR viability	PrP UTR inh	PrP UTR cherry
COc1ccc(-c2cc(C(=O)N3CCN(c4ncccn4)CC3)c3ccccc3n2)c(OC)c1	6	?	0	-15	1	-12	.
Cc1cc(O)c(C(C)C)cc1N=Cc1cc([N+](=O)[O-])ccc1O	-2	0	2	-2	-5	-13	.
COc1cccc(CNC(=O)c2c(O)nc3c(C)cccn3c2=O)c1	.	.	.	-8	.	.	.
O=C1C=Cc2ccccc2C1=Cc1[nH]c(=O)[nH]c1O	.	.	.	-7	.	.	.
COC(=O)c1ccc(Oc2cc(C)nc(-n3nc(C)cc3C)n2)cc1	2	0	12	-5	42	59*	89*
CC1(C)Cc2ccccc2C(Nn2cnnc2)=N1	1	0	-1	-13	-8	-9	.
CCOc1ccccc1OCCCC(=O)N1CCN(S(=O)(=O)c2ccc(Cl)cc2)CC1	.	10	-6	-2	.	87*	-10
c1ccc(-c2noc(-c3ccc4ccccc4c3)n2)nc1	0	-1	.	-3	19	89*	87*
COCCn1c(C)cc(C(=O)CSc2nnc(C)s2)c1C	-4	-1	3	4	-1	57*	72*
Nc1nonc1C(=O)NCCN=Cc1ccccc1O	0	-1	4	-11	-7	-7	.
CS(=O)(=O)N1CCN(c2ccc(-n3cccn3)nn2)CC1	.	.	.	-15	.	.	.
O=[N+]([O-])c1c(O)c(Cl)cc(Cl)c1Cl	.	.	.	-1	.	.	.
Cc1cc(C(=O)N(Cc2ccccn2)c2nc3c(C)c(Cl)ccc3s2)n(C)n1	.	.	.	-4	.	.	.
O=C(N1CCN(c2ccccc2F)CC1)C1(c2ccccc2)CCOCC1	.	.	.	-5	.	.	.
O=C(Nc1cccc(-c2nc3ccccc3o2)c1)c1ccc(-c2nc3ccccc3s2)s1	.	.	.	-4	.	.	.
CCn1c(=O)c(-c2ccccc2)c(O)c2ccccc21	-1	0	4	-5	10	-9	.
CCCCCN1C=CC(=C2C(=O)c3ccccc3C2=O)C=C1	1	0	-12	2	51*	89*	89*
COc1ccc(NC(=S)NCc2cccs2)cc1	0	0	-4	-8	-2	75*	-12
O=c1[nH]c(=O)n(CCCc2ccccc2)cc1-c1ccccc1	.	-1	0	-8	.	63*	-15
O=S(=O)(NCC(O)(c1cccs1)C1CC1)c1cccs1 (stereo unspecified)	.	.	.	-11	.	.	.
Cc1cc(C)n(CCN2CCCN(S(=O)(=O)c3ccc4c(c3)CCCC4)CC2)n1	.	.	.	4	.	.	.
CCOc1ccc(NC(=O)c2ccc(COc3ccccc3)o2)cc1	.	.	.	-6	.	.	.
Cc1ccc(SCc2cc(=O)n3[nH]c(C)nc3n2)cc1	3	1	-1	-15	-1	-22	.
CC(=O)[C@H]1[C@H](CCc2ccccc2)NC(=O)N(Cc2ccccc2)[C@@H]1C	-3	-1	-1	-1	-9	-52	.
O=C(Nc1ccc(F)cc1)Nc1ccc(S(=O)(=O)N2CCCC2)cc1	.	0	11	-1	.	-9	.
SMILES	RecA intein inh	PfHsp40 rescue	PrPC TRFRET	PriA SSB inh	BJeLR viability	PrP UTR inh	PrP UTR cherry
Cc1sc(NC(=S)NC(=O)c2ccco2)c(C(N)=O)c1C	-2	-1	3	-1	2	-34	.
C=C(C)c1cccc(C(C)(C)NC(=O)NNc2nc(C)cc(C)n2)c1	.	.	.	-6	.	.	.
O=C(NCCN1CCOCC1)c1ccncc1	0	0	-4	5	-10	-21	.
Nc1nc(-c2nonc2N)no1	-2	-1	-3	-16	13	71*	-20
O=C(CN1C(=O)c2ccccc2S1(=O)=O)c1ccc(Cl)cc1Cl	-1	0	1	-2	-8	79*	82*
O=C(NCc1ccc(F)cc1)Nc1ccccc1Cc1nc(-c2cnccn2)no1	.	.	.	6	.	.	.
O=c1c2ccccc2cnn1-c1nc2ccccc2[nH]1	-1	-6	0	-1	82*	92*	91*
COc1ccc(NC(=S)N/N=C2\CC(C)(C)Oc3ccc(OC)cc32)cc1	-3	0	11	.	-6	-5	.
Cc1cc(C2=NNC(=NC3CC3)SC2)c(C)n1-c1ccccc1	0	0	5	7	19	94*	94*
O=C(/C=C\Nc1ccc2c(c1)OCO2)c1ccccn1	-16	1	-3	-10	11	80*	78*
CCC1(OC(=O)CN)C(=O)OCc2c1cc1n(c2=O)Cc2cc3ccccc3nc2-1 (stereo unspecified)	-40	2	.	-3	90*	83*	88*
COc1ccc(-n2c(Cc3cc(=O)[nH]c(=O)[nH]3)nnc2SCC(=O)NC2CCCC2)cc1	-1	5	3	-6	-11	61*	-6
O=C1c2ccccc2S(=O)(=O)N1Cc1nc2ccccc2s1	-2	1	1	-15	4	70*	?
O=C(O)c1cccc(COc2ccc(CO)cc2Cl)c1	2	0	6	3	15	93*	93*
O=C(c1oc(=O)c2ccccc2c1-c1ccccc1)N1CCC(O)CC1	-1	0	9	-11	-5	68*	-21
O=C(NCc1nc2ccccc2[nH]1)c1ccc([N+](=O)[O-])cc1	5	2	-33	-12	1	74*	-26
Cc1cc(-c2ccccc2)n(-c2cc(N/N=C/c3ccccc3O)ncn2)n1	.	582*	-4	.	.	76*	90*
COC(=O)CCC(=O)NC(=S)Nc1sc(C)c(C)c1C(N)=O	-3	-1	9	-11	31	67*	86*
Cc1ccc2c(c1N)C(=O)c1ccccc1C2=O	.	-3	-29	10	.	-47	.
O=C(Cc1ccncc1)c1ccc(OCc2ccc3ccccc3n2)cc1	.	.	.	-12	.	.	.
O=C(NCC1(c2cccs2)CCCC1)C12CC3CC(CC(C3)C1)C2	.	.	.	0	.	.	.
COc1ccccc1C(=O)N1CCCC1(C#N)c1ccccc1 (stereo unspecified)	-2	-1	-7	-5	6	83*	-10
CC(C)(S)[C@@H](N)C(=O)O	-4	1	-2	-18	.	64*	10

Screening data as filed in PubChem BioAssay.
